The values that follow come from PubChem BioAssay.

A number with no mark means an inactive call. The rule behind the calls is not given here.

By inhibition is commonly meant the change of the read-out against control, counted positive when it falls.

This assay deals with Pantothenate synthetase (Mycobacterium tuberculosis (strain ATCC 25618 / H37Rv)) (UniProt P9WIL5). Kind of assay: Recombinant Mtb pantothenate synthetase (PanC) inhibitors, coupled enzyme, confirmatory (AID 375).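 Note: 0% = full reaction with vehicle and 100% = no enzyme background.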 To be noted: coupled enzyme assay; at 10 µM, hits give high values.
Sequence of Pantothenate synthetase (Mycobacterium tuberculosis (strain ATCC 25618 / H37Rv)) (P9WIL5 whole entry, looked up): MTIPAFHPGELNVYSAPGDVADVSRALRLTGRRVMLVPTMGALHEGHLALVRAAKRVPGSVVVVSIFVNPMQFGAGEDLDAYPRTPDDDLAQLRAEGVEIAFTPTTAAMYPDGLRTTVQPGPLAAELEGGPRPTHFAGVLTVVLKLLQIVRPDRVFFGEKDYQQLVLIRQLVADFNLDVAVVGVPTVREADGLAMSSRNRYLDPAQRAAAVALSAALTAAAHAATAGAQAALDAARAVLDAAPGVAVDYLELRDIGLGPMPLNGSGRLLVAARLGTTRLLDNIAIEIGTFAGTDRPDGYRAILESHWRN
Consider `Cc1cc(C(F)F)n2ncc(C(=O)NC3CCCCCC3)c2n1`, for which the inhibition is 0%. On to `O=c1cc(CN2CCN(c3ccc(F)cc3)CC2)nc2sccn12`, for which the inhibition was 0%. As for `O=C(NC(NC1CCS(=O)(=O)C1)C(=O)c1cccs1)c1ccccc1` (stereo not given), the figure is 1%.

On to `O=C(Nc1cccc(Cl)c1)N1CCN(Cc2ccccc2)CC1`, for which the inhibition was 5%. For the molecule `Cc1nc2ccccc2cc1O`, the inhibition was 0%. On to `Oc1ccc(N2CCN(C(c3ccncc3)c3nnnn3C3CCCC3)CC2)cc1` (stereo not given), for which the inhibition is 11%. In the case of `CCOc1ccc(OCC)c(NC(=O)CN2CCN(C(=O)c3ccco3)CC2)c1`, the inhibition was 0%.

On to `O=C(CS(=O)(=O)Cc1ccccc1)N1CCc2ccccc2C1`, for which the inhibition is 1%. For `CCOC(=O)c1sc(NS(=O)(=O)c2ccc(NC(C)=O)cc2)nc1C`, the inhibition is 0%.

As to `CN(C1CCCCC1)S(=O)(=O)c1ccc(NC(=O)c2ccco2)cc1`, the inhibition is 0%.

As for `c1ccc2c(c1)[nH]c1c(N3CCC4(CC3)OCCO4)ncnc12`, the inhibition was 0%.

Turning to `COc1ccc2oc(=O)c(C(=O)N3CCN(c4ccccc4F)CC3)cc2c1`, the inhibition is 0%.

With `CN(CC(=O)Nc1ccc(F)c(Cl)c1)S(=O)(=O)c1cccc2nsnc12`, the inhibition was 0%.

As for `COCCNC(=O)C(c1cccs1)N(C(=O)Cn1nnc2ccccc21)c1ccccc1` (stereo not given), the inhibition was 6%. For the molecule `O=C(OCC(=O)N1CCc2ccccc21)C1=COCCO1`, the inhibition is 0%. As to `Cn1nc(C(C)(C)C)cc1C(=O)NCc1ccc(N2CCCC2=O)cc1`, the inhibition is 0%. As to `CC1=C(C(=O)Nc2ccccc2C)C2(CCCC2)C(C(N)=O)C(=O)N1` (stereo not given), the inhibition is 0%.

For the molecule `Cc1ccc(NC(=O)N2CCC(c3nc4c(nnn4Cc4cccc(Cl)c4)c(=O)[nH]3)CC2)cc1`, the inhibition is 0%.

As to `C=CCn1c(COc2cccc(C)c2)nnc1SCC(=O)NC(=O)NCc1ccco1`, the inhibition was 0%. As for `COC(=O)c1ccc(N2C(=O)CC(N3CCN(C(=O)c4ccco4)CC3)C2=O)cc1` (stereo not given), the figure is 0%. With `Cc1ccc(Cn2nnc3c(=O)[nH]c(C4CCN(S(=O)(=O)c5ccc(F)cc5)CC4)nc32)cc1`, the inhibition was 3%.

With `CCOC(=O)Cc1csc(NC(=O)CSc2nnc(C(C)C)n2CC)n1`, the inhibition is 0%. Consider `Cc1cc(/C=N/n2cnnc2)c(C)n1-c1cccc(Cl)c1`, for which the inhibition is 0%. For the molecule `CC1(C(=O)NC2CCCCC2)CCC(=O)N1Cc1cccs1` (stereo not given), the inhibition is 0%. `CCCOc1ccc(N2C(=O)CC(SCCN)C2=O)cc1` (stereo not given): the inhibition is 0%. Turning to `c1cn(C23CC4CC(CC(C4)C2)C3)cn1`, the inhibition is 0%. In the case of `CCCn1c2ccccc2c2nnc(SCC(=O)Nc3ncccn3)nc21` it was 8%; in that of `FC(F)(F)c1nnc2sc(-c3cccs3)nn12`, 4%. As for `CCCCS(=O)(=O)NC1=NCN(C2CCN(Cc3ccccc3)CC2)CN1`, the figure is 5%; as for `O=C(Oc1ccc(Cl)cc1N1C(=O)CCC1=O)c1ccco1`, 6%. Consider `O=C1NC(Cc2c[nH]c3ccccc23)C(=O)N1CCOc1ccccc1` (stereo not given), for which the inhibition was 2%. `Cc1cc(-c2nc3ncccc3o2)ccc1N`: the inhibition is 0%.

In the case of `Cc1cc(C)n2c(SCCN3C(=O)c4ccccc4C3=O)nnc2n1`, the inhibition was 0%.

In the case of `COc1cc(NC(=O)c2ccco2)c(OC)cc1NC(=O)CCC(=O)Nc1cc(C)cc(C)c1`, the inhibition is 8%.

As for `Cc1c(C(=O)NCCC2=CCCCC2)oc2ccc(S(=O)(=O)N3CCC4(CC3)OCCO4)cc12`, the inhibition was 0%. Regarding `Cc1cccc(N(C)C(=O)c2cc3cc4ccc(C)cc4nc3o2)c1`, the inhibition is 0%. With `CCOc1ccc(Cl)cc1S(=O)(=O)N1CCCC1`, the inhibition was 0%. Consider `O=C(C1CCN(c2nnc(-n3cccc3)s2)CC1)N1CCc2ccccc2C1`, for which the inhibition is 0%. As to `Cc1cc(NCC2CCCO2)n2c(nc3ccccc32)c1C#N` (stereo not given), the inhibition is 1%. `Cc1ccc(Br)cc1S(=O)(=O)N1CCN(c2ccccc2)CC1`: the inhibition is 0%.
